Source: PubChem BioAssay (National Center for Advancing Translational Sciences (NCATS))
Hits are enriched below; roughly 7.5% of the tested compounds scored in any of these assays.
FLuc modulator: qHTS profiling assay for firefly luciferase inhibitor/activator using purifed enzyme and Km concentrations of substrates (counterscreen for miR-21 project); Luciferin 4-monooxygenase (Photinus pyralis), P08659; purified FLuc, Km substrates, luminescence inhibition; Potency, µM (doses to about 57.5 µM), usual class: inhibitors; hit rate 6.9% among 360,000; also: nearly all actives have a fitted effect of over 55% in size
Target sequence (P08659 whole entry, looked up): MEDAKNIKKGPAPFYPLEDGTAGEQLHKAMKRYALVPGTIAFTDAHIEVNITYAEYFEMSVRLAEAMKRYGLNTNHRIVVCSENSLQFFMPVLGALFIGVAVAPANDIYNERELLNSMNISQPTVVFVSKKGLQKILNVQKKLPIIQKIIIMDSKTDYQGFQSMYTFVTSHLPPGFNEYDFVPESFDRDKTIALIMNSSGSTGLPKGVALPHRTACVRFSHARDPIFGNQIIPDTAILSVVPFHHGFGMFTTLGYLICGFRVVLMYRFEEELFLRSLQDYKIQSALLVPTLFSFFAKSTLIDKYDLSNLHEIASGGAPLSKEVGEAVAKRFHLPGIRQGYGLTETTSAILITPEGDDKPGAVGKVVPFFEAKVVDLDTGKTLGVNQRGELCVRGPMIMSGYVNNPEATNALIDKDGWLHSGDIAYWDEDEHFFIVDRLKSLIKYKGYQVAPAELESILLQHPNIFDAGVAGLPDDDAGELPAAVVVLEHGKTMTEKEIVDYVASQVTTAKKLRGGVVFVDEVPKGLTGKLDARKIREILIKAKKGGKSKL
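Purified P. pyralis luciferase, 10 nM final, with Km-level 10 uM D-luciferin and 10 uM ATP in 50 mM Tris acetate pH 7.5, 10 mM Mg acetate, 0.01% Tween-20, 0.05% BSA; 6-point qHTS titration about 60 µM downward; luminescence read.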
Rab9 promoter act: qHTS Assay for Rab9 Promoter Activators | AID 485297, 2010 | Huh7 Rab9 promoter-luciferase reporter, luminescence, 24 h | hit rate 2.8% among 320,000 | Potency, µM (series often up to 9.22 µM), usual class: activators; also: nearly all actives have a fitted effect of over 60% in size
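Luciferase signal after 10 min detection reagent at ambient indicates Rab9 promoter upregulation; stably transfected Huh7 cells were treated 24 h with compound in DMSO at 37 °C, 5% CO2.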
SMN2 splice enh: qHTS Assay for Enhancers of SMN2 Splice Variant Expression. Potency, µM (series often up to 46.1 µM), actives largely listed as activators. hit rate 2.8% among 210,000. HEK293 SMN2-luciferase splicing reporter, luminescence, 30-36 h. AID 1458, 2008; also: nearly all actives have a fitted effect of over 55% in size
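qHTS luciferase splicing reporter: luminescence rises when SMN2 exon 7 is included in transfected HEK293 cells. Compound exposure lasted 30-36 h at 37C, with 4.5 mM final sodium butyrate as control, followed by a ONE-Glo read.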
NPC1 prom act: qHTS Assay for NPC1 Promoter Activators. Huh7 NPC1 promoter luciferase reporter, 24 h. Potency, µM (doses to about 9.22 µM), hits mostly activators. hit rate 2.4% among 320,000; also: nearly all actives have a fitted effect of over 60% in size
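Stably transfected Huh7 (NPC1 promoter→luciferase), 1500 cells/well in Opti-MEM + 10% FBS, 2 h settle, then compound 24 h at 37 °C. Luminescence after 10 min with Amplite reagent.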
ELG1 genotoxic: qHTS screen for small molecules that induce genotoxicity in human embryonic kidney (HEK293T) cells expressing luciferase-tagged ELG1; HEK293T ELG1-luciferase reporter, luminescence, 16 h; Potency, µM (doses to about 46 µM), most hits filed as activators; hit rate 1.3% among 330,000; also: nearly all actives have a fitted effect of over 60% in size
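ELG1-luciferase HEK293T cells, 2,000/well; compound pinned in; 16 hr, 37 °C, 5% CO2; ONE-Glo, 30 min RT; luminescence on CCD imager.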
Each line names hits and unclear results; the compound was inactive in the other large screens. Calls follow the shape of the dose curve; as a rule, active = well fitted curve in the direction sought with a large enough effect; inconclusive = small, poorly fitted or top-dose-only effect, or another doubt; inactive = no such curve, though single readings can be large; an effect the other way counts as inactive or inconclusive.

COc1cc(-c2nc(-c3ccc(Br)o3)no2)cc(OC)c1OC	none
O=C(O)CCCCCn1c(O)c(C=C2N=c3ccccc3=N2)sc1=S	FLuc modulator 9.5µM
Cc1cc(=O)n2cc(-c3ccccc3)nc2[nH]1	FLuc modulator 12µM (no result: SMN2 splice enh)
O=C(NCCCc1ccccc1)c1ccc(F)cc1	FLuc modulator 24µM, Rab9 promoter act 1.8µM, NPC1 prom act inconclusive, ELG1 genotoxic inconclusive (no result: SMN2 splice enh)
O=C(NCc1cccnc1)c1ccc(Cl)c(S(=O)(=O)N2CCCCCC2)c1	none
CCOc1ccc2nc(NC(=O)C3CCN(c4cnccn4)CC3)sc2c1	FLuc modulator inconclusive
CS/C(N)=N/N=C/c1ccc([N+](=O)[O-])cc1	FLuc modulator 21.3µM, Rab9 promoter act inconclusive, NPC1 prom act 2.82µM, ELG1 genotoxic inconclusive
Fc1ccc(-n2c(-c3cccs3)nc3nc4ccccc4nc32)cc1	none
Cc1noc(C)c1NC(=O)N(C)C[C@H]1Oc2c(NC(=O)Nc3ccc(C(F)(F)F)cc3)cccc2C(=O)N([C@H](C)CO)C[C@@H]1C	none (no result: FLuc modulator, Rab9 promoter act, SMN2 splice enh, NPC1 prom act)
CCOP(=O)(c1ccccc1Cl)C1(O)CCCCC1 (centres undefined)	none
COc1ccccc1-c1nc2s/c(=C\c3cccs3)c(=O)n2n1	FLuc modulator inconclusive
CC(C)OC(=O)CSc1nc2ccccc2s1	FLuc modulator 23.9µM, ELG1 genotoxic inconclusive
Clc1ccc(-c2nnc(SCc3ccon3)o2)c(Cl)c1	FLuc modulator 1.2µM, Rab9 promoter act 0.501µM, SMN2 splice enh 2.82µM, NPC1 prom act 0.355µM, ELG1 genotoxic 1.16µM
O=C(CSc1n[nH]c(-c2ccco2)n1)Nc1ccccc1F	none (no result: SMN2 splice enh)
O=c1c(C(c2ccccc2)c2c(O)sc3ccccc3c2=O)c(O)sc2ccccc12	FLuc modulator 12µM
COc1ccc(NC(=O)CSc2ccc(C)cc2)cc1	FLuc modulator 21µM, NPC1 prom act inconclusive, ELG1 genotoxic inconclusive
C/C(=C\C(=O)c1ccccc1)NCc1ccc(F)cc1	FLuc modulator 19µM
COc1ccc(N(CC(=O)N/N=C/c2ccc(OC)c(OC)c2)S(=O)(=O)c2ccccc2)cc1	none (no result: SMN2 splice enh)
CCc1ccc(NC(=O)c2cc(C(C)=O)n3ccccc23)cc1	FLuc modulator 15.1µM (no result: Rab9 promoter act, SMN2 splice enh, NPC1 prom act, ELG1 genotoxic)
O=C(NCCO)c1ccc(-c2nnc(Nc3ccc(O)cc3)c3ccccc23)cc1	none (no result: SMN2 splice enh)
COc1ccc(CC(=O)Nc2ccc(-c3cn4ccccc4n3)cc2)cc1	FLuc modulator 3.4µM, Rab9 promoter act 3.2µM, SMN2 splice enh inconclusive, NPC1 prom act inconclusive, ELG1 genotoxic inconclusive
O=C(NCCCNC(=O)c1ccccc1F)c1ccco1	none (no result: SMN2 splice enh)
Cn1c(CNc2nc3ccccc3n2C)nc2ccccc21	FLuc modulator inconclusive, Rab9 promoter act inconclusive, SMN2 splice enh inconclusive, NPC1 prom act 3.5µM
Cn1nccc1C(=O)N/N=C/c1cccnc1	none (no result: SMN2 splice enh)
COc1ccc(-c2cc(-c3nnc(-c4ccncc4)o3)c3ccccc3n2)cc1	FLuc modulator 2.69µM
O=[N+]([O-])c1cc(Cl)ccc1-c1nc(-c2ccncc2)no1	FLuc modulator inconclusive, Rab9 promoter act inconclusive
CCOc1ccccc1Nc1nc2ccccc2nc1NS(=O)(=O)c1ccc(Cl)cc1	none (no result: Rab9 promoter act, NPC1 prom act, ELG1 genotoxic)
Cn1cc(/C=N\NC(=O)c2cccs2)c2ccccc21	FLuc modulator inconclusive, Rab9 promoter act 2.2µM, SMN2 splice enh 14µM, NPC1 prom act inconclusive, ELG1 genotoxic 11µM
COc1ccccc1C1=NC(c2ccc(C)cc2)N=C1C (centres undefined)	FLuc modulator 15µM, Rab9 promoter act inconclusive, SMN2 splice enh inconclusive, NPC1 prom act inconclusive
CCCCn1c(SCC2CCCCO2)nc2cc(S(N)(=O)=O)ccc21 (centres undefined)	none
Clc1ccc(-n2nnnc2SCc2cn3ccccc3n2)cc1	none
CCCSc1ncnc2c1oc1ccccc12	FLuc modulator 15.1µM
COc1cc(C2C(C(=O)c3cc4ccccc4o3)=C(O)C(=O)N2c2cc(C)on2)cc(OC)c1OC (centres undefined)	none (no result: SMN2 splice enh)
CNc1ccccc(-c2ccc3ccccc3n2)c1=O	FLuc modulator 9.53µM, Rab9 promoter act 3.55µM, SMN2 splice enh 11.2µM, NPC1 prom act inconclusive, ELG1 genotoxic inconclusive
